Bioassay records deposited in PubChem by several laboratories.
Mcl1-Noxa inh: Mcl-1/Noxa interaction inhibition | Q07820 | TR-FRET Mcl-1/Noxa peptide binding, 2 h | inhibition, % at 21.7 µM | 1.5% of 220,000 active | AID 1022;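 active means compounds that cut the protein-peptide binding signal by more than 50% relative to plate controls in a single-dose test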;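 further: His-tagged Mcl-1 with rhodamine Noxa BH3 peptide and terbium anti-His antibody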
GLD-1 TGE inh: GLD-1-TGE RNA interaction inhibition (C. elegans). AID 2280. inhibition, % at 5.96 µM. Q17339. purified GLD-1 + fluorescein TGE RNA, fluorescence polarization. 0.44% of 320,000 active;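 active means percent inhibition above a per-plate cutoff, the plate mean of test compounds plus 3 SD, cut at about 30% in these data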
Target sequence (Q17339 whole entry, looked up): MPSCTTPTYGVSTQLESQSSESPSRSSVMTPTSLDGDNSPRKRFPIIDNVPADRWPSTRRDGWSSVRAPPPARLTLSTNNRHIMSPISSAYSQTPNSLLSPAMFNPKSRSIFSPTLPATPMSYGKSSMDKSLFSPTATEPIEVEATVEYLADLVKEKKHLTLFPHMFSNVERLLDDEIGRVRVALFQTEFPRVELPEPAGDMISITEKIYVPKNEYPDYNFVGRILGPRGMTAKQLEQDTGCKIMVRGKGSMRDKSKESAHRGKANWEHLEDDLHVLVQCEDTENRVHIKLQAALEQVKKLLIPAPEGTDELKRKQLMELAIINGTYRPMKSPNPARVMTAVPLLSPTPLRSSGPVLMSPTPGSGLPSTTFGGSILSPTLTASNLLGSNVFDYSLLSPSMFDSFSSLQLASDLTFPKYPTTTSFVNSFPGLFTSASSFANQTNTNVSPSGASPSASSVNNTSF
MCL1-BIM inh: disrupts human MCL1 binding to BIM-BH3 peptide; GST-MCL1 / FITC-Bim-BH3 fluorescence polarization; inhibition, % at 10.9 µM; 0.68% of 320,000 active; AID 2057;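 active means inhibition above the mean inhibition of all tested compounds plus 3 SD, set per campaign, cut at about 40% in these data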;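 further: higher means more loss of mP so more displacement of Bim peptide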
Bcl-xL primary: blocks human Bcl-xL binding to Bim BH3 peptide. Q07817. GST-Bcl-xL / FITC-Bim BH3 peptide fluorescence polarization. inhibition, % at 10.9 µM. 0.7% of 320,000 active;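 active means inhibition above the mean of all tested compounds plus 3 SD, cutoff set per campaign, cut at about 30% in these data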;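 further: inhibitors lower millipolarization by displacing the labeled peptide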
Target sequence (Q07817 whole entry, looked up): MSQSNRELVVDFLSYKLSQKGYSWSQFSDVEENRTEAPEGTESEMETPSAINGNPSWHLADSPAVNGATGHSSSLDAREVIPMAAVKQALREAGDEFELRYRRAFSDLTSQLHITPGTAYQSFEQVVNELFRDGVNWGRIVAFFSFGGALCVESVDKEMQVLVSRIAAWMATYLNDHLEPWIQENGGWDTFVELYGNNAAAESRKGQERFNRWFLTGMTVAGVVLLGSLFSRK
Mcl1-Bid inh: disrupts binding of human Mcl-1 to Bid peptide; Q07820; TR-FRET Mcl-1/Bid-Dy647 peptide binding, 1536-well; inhibition, % at 21.7 µM; 0.97% of 220,000 active;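 active means compounds that cut the binding signal by more than half at the single screening dose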;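 further: His-tagged Mcl-1 with europium anti-His antibody binding Bid BH3 peptide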
Bim-Mcl-1: disrupts Bim peptide binding to human Mcl-1. Bead-based flow cytometry, Bim peptide-Mcl-1 binding. inhibition, % at 10 µM. 0.1% of 190,000 active. AID 1009; in the data active means inhibition above about 40%
BCLXL inh confirm: Bcl-xL (human) inhibition, MCL1 counter-screen confirmation. AID 2166. GST-Bcl-xL / FITC-Bim BH3 peptide FP binding. inhibition, % at 10.9 µM. shares compounds with MCL1-BIM inh. 54% of 1,700 active;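 active means inhibition above a cutoff equal to the mean inhibition of all tested compounds plus 3 SD, cut at about 30% in these data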
MCL1 BIM confirm: confirmation of human MCL1 and BIM-BH3 interaction inhibitors | AID 2168 | GST-MCL1 / FITC-Bim-BH3 fluorescence polarization | inhibition, % at 10.9 µM | 61% of 1,700 active | shares compounds with MCL1-BIM inh;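 active means inhibition above the average of all tested compounds plus 3 SD, cut at about 40% in these data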
Of the large screens only hits and unclear results are named; the others gave an inactive call (follow-up assays come after a bar, where shown). Hits are enriched below; roughly 2.3% of the tested compounds scored in any of these assays.

CSc1ncccc1C(=O)N1CCN(S(=O)(=O)c2ccc(C)cc2)CC1	none (no result: Mcl1-Noxa inh, Mcl1-Bid inh, Bim-Mcl-1)
Fc1ccc(C2=CC(c3ccc(Br)o3)n3ncnc3N2)cc1 (stereo not given)	GLD-1 TGE inh 163, MCL1-BIM inh active, Bcl-xL primary 180 | BCLXL inh confirm 125 | MCL1 BIM confirm 156
COc1cc(CNCc2ccc(Br)cc2)cc(OC)c1	none (no result: Mcl1-Noxa inh, Mcl1-Bid inh, Bim-Mcl-1)
COC(=O)c1cc2c(C)c(C)c3ccccn3c-2c1C(=O)OC	GLD-1 TGE inh 86, MCL1-BIM inh 115, Bcl-xL primary 112 | BCLXL inh confirm 71 | MCL1 BIM confirm 81
COc1ccc(/C=C(\C#N)c2nc3ccc(C)cc3[nH]2)cc1Oc1ccc(C(F)(F)F)cc1[N+](=O)[O-]	none
Cc1c(C(=O)n2cnc3ccccc32)cccc1[N+](=O)[O-]	none (no result: Mcl1-Noxa inh, Mcl1-Bid inh, Bim-Mcl-1)
COc1ccc(/C=C2\SC(N)=NC2=O)cc1Br	none (no result: Mcl1-Noxa inh, Mcl1-Bid inh, Bim-Mcl-1)
C=CCn1c(O)c(N=NC(=O)c2ccccc2NS(=O)(=O)c2cccs2)c2ccccc21	MCL1-BIM inh 49.5 | BCLXL inh confirm 78.8 | MCL1 BIM confirm 120.2
CC1CCN(Cc2c(O)ccc3c2O/C(=C\c2ccco2)C3=O)CC1	Mcl1-Noxa inh 56, GLD-1 TGE inh 68, MCL1-BIM inh 149, Bcl-xL primary 123 | BCLXL inh confirm 119 | MCL1 BIM confirm 140
Cc1ccc(NC(=O)C(=O)NCc2ccc(/C=C(/C#N)C(=O)NCc3cccnc3)o2)cc1	none
CC(C)(C)C1CC=C2C(C#N)=C(N)C(C#N)(C#N)C(c3cccs3)C2C1 (stereo not given)	GLD-1 TGE inh 62, MCL1-BIM inh 63, Bcl-xL primary 60 (no result: Mcl1-Noxa inh, Mcl1-Bid inh, Bim-Mcl-1) | BCLXL inh confirm 114 | MCL1 BIM confirm 145
COc1ccc(C(CC(=O)N2CCCC2)c2c(OC)cc(OC)c3c(-c4ccccc4)cc(=O)oc23)cc1 (stereo not given)	Mcl1-Noxa inh 87, MCL1-BIM inh 43 (no result: Bim-Mcl-1) | BCLXL inh confirm inactive | MCL1 BIM confirm inactive
Oc1cccc2cc3cccc(O)c3c(O)c12	Mcl1-Noxa inh 97, MCL1-BIM inh 51, Bcl-xL primary 43 | BCLXL inh confirm 43 | MCL1 BIM confirm 50
Cc1nc2ccccc2c(=O)n1/N=C/c1ccc(O)c(O)c1O	MCL1-BIM inh 69 (no result: Mcl1-Noxa inh, Mcl1-Bid inh, Bim-Mcl-1) | BCLXL inh confirm inactive | MCL1 BIM confirm 67
O/C=c1\ccc2cccc3nc(C(F)(F)F)nc1c23	GLD-1 TGE inh 37.3, MCL1-BIM inh 94.1, Bcl-xL primary 85.8 (no result: Mcl1-Noxa inh, Mcl1-Bid inh, Bim-Mcl-1) | BCLXL inh confirm 118.4 | MCL1 BIM confirm 132.6
COc1ccc(C(CC(=O)N2CCCC2)c2c(OC)cc(OC)c3ccc(=O)oc23)cc1 (stereo not given)	none (no result: Bim-Mcl-1)
COc1ccccc1-c1nc(COc2ccc(Cl)cc2Cl)no1	none (no result: Bim-Mcl-1)
CCn1cc(CN2CCC(C(=O)Nc3ccc(Oc4cccnc4)cc3)CC2)cn1	none (no result: Mcl1-Noxa inh, Mcl1-Bid inh, Bim-Mcl-1)
Cc1ccc(NC(=O)CN2C(=O)N/C(=C/c3cccn3-c3ccc(C(=O)O)cc3)C2=O)cc1	Mcl1-Noxa inh 102.1, MCL1-BIM inh 79.1 | BCLXL inh confirm 41.3 | MCL1 BIM confirm 85.1
COc1ccc(C2C(C(=O)c3cccs3)=C(O)C(=O)N2c2nncs2)cc1 (stereo not given)	GLD-1 TGE inh 114, MCL1-BIM inh 161, Bcl-xL primary 139 | BCLXL inh confirm 144 | MCL1 BIM confirm 165
CCc1cc(=O)oc2cc(C)c(CN3CCCC(C)C3)c(O)c12 (stereo not given)	Mcl1-Noxa inh 52, MCL1-BIM inh 47, Mcl1-Bid inh 93 | BCLXL inh confirm inactive | MCL1 BIM confirm inactive
O=C(N/N=C/c1ccncc1)c1cccc(S(=O)(=O)Nc2ccc(Cl)cc2)c1	MCL1-BIM inh 52, Mcl1-Bid inh 79 (no result: Bim-Mcl-1) | BCLXL inh confirm inactive | MCL1 BIM confirm 74
Cn1c(=O)c(NCCO)c2c3c(cccc31)C(=O)c1ccccc1-2	GLD-1 TGE inh 81, MCL1-BIM inh 123, Bcl-xL primary 114 | BCLXL inh confirm 125 | MCL1 BIM confirm 129
Cc1ccc(NC(=O)c2cc([N+](=O)[O-])ccc2NCc2cccnc2)cc1	none
O=C(O)COc1ccccc1/C=N/NC(=O)CN1CCN(Cc2ccc(Cl)cc2)CC1	none (no result: Bim-Mcl-1)
CN1c2ccccc2C(C)(C)[C@]12C=Cc1cc(O)ccc1O2	none
Cc1cccc(Nc2nnc(SCC(=O)c3c(N)n(C4CC4)c(=O)[nH]c3=O)s2)c1	none (no result: Mcl1-Noxa inh, Mcl1-Bid inh, Bim-Mcl-1)
C/C(N)=C(/C#N)C(=O)CSc1nnc(Nc2cccc(C)c2)s1	MCL1-BIM inh 40.2 | BCLXL inh confirm inactive | MCL1 BIM confirm 40.8
CC(C)c1nnc(N2C(=O)C(O)=C(C(=O)c3cccs3)C2c2ccccc2)s1 (stereo not given)	none (no result: GLD-1 TGE inh, MCL1-BIM inh, Bcl-xL primary)
Nc1n[nH]c(CO)n1	none (no result: GLD-1 TGE inh, MCL1-BIM inh, Bcl-xL primary, Bim-Mcl-1)
COCCN(CCOC)Cc1c(O)ccc2c1O/C(=C\c1ccco1)C2=O	GLD-1 TGE inh 72, MCL1-BIM inh 110, Bcl-xL primary 106 (no result: Mcl1-Noxa inh, Mcl1-Bid inh, Bim-Mcl-1) | BCLXL inh confirm 107 | MCL1 BIM confirm 118
Clc1ccc(SCCOCCN2CCCCCC2)cc1	none (no result: Mcl1-Noxa inh, Mcl1-Bid inh, Bim-Mcl-1)
N#C/C(=C\c1ccc(O)c(O)c1)C(=O)NCCc1ccccc1	MCL1-BIM inh 42 (no result: Mcl1-Noxa inh, Mcl1-Bid inh, Bim-Mcl-1) | BCLXL inh confirm 31 | MCL1 BIM confirm 45
Cn1c(=O)c(NCCc2ccccc2)c2c3c(cccc31)C(=O)c1ccccc1-2	GLD-1 TGE inh active, MCL1-BIM inh active, Bcl-xL primary active | BCLXL inh confirm active | MCL1 BIM confirm active
CCCOc1ccc(-c2nn(-c3ccccc3)cc2/C=C2\SC(N)=NC2=O)cc1	none
CCn1cc(CN2CCC(n3nccc3NC(=O)c3ccc4c(c3)OCO4)CC2)c(C)n1	none (no result: Mcl1-Noxa inh, Mcl1-Bid inh, Bim-Mcl-1)
COc1ccc(OCCOC(=O)Nc2ccccc2)cc1	none
Cc1ccc(C)c(NC(=O)CN(C)C(=O)c2cccc(-n3cccc3)c2)c1	MCL1-BIM inh 45.8 (no result: Mcl1-Noxa inh, Mcl1-Bid inh, Bim-Mcl-1) | BCLXL inh confirm inactive | MCL1 BIM confirm 64.0
O=S(=O)(Nc1cccc(-c2nnco2)c1)c1ccc(F)cc1F	none (no result: Bim-Mcl-1)
O=C1CC(c2ccc3ccccc3c2)NN1 (stereo not given)	MCL1-BIM inh 42 (no result: Mcl1-Noxa inh, Mcl1-Bid inh, Bim-Mcl-1) | BCLXL inh confirm inactive | MCL1 BIM confirm inactive
